In PubChem BioAssay:
Results with a measured potency or affinity are listed apart. The source made the active and inactive calls. Cut-off not given; nearly all actives show IC50 up to about 0.91 µM.

molecular target: Calcium-dependent protein kinase 4 (Plasmodium falciparum (isolate 3D7)) (UniProt Q8IBS5); assay: PfCDPK4 kinase inhibitors, biochemical, TCAMS library (AID 1159588); details: recombinant PfCDPK4, Kinase-Glo ATP depletion luminescence
Sequence (Q8IBS5 whole entry, looked up): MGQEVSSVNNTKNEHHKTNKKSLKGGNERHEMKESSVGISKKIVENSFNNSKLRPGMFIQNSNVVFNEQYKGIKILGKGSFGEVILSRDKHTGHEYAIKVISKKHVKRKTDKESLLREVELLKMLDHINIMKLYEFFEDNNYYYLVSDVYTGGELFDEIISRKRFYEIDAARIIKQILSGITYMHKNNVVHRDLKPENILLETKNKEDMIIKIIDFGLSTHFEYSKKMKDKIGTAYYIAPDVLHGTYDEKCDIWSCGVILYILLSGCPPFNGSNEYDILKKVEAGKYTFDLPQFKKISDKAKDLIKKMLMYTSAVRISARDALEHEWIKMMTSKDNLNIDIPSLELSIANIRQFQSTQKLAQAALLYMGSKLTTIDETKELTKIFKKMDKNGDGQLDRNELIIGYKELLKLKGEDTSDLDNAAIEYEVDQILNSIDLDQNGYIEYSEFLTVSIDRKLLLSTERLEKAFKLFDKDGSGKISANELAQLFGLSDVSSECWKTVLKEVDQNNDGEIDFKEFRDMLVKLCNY

outcome, inactive:
c1ccc2nc(NCCCCCCCCNc3ccc4ccccc4n3)ccc2c1
O=C(Nc1cccc(-c2cccc(-c3nc4ccc(F)cc4[nH]3)c2)c1)Nc1ccc(F)c(F)c1F
Cc1ccc(C2=NNC3(S2)C(=O)N(C)c2ccccc23)cc1 (centres undefined)
Cc1c(N)ccc2[nH]c(-c3ccc(N)cc3)nc12
Fc1cccc(Nc2nc(NCc3ccc(Cl)c(Cl)c3)nc(Nc3cccc(F)c3)n2)c1
CC1(C)N=C(NC(=O)c2ccc([N+](=O)[O-])cc2)N=C(N)N1OCc1ccc2ccccc2c1
O=[N+]([O-])c1cccc(C=NNc2ccnc3cc(F)ccc23)c1
CC(C)OC(=O)c1ccccc1S(N)(=O)=O
COc1ccc(CC(=O)NC2CCN(c3ccnc4cc(Cl)ccc34)C2)cc1 (centres undefined)
Cc1nc2nc(N)nc(N)c2c(C)c1Cc1ccc(C#N)cc1
COc1ccc(S(=O)(=O)N2CCC3(CC2)OCC(=O)NC3c2ccc(Cl)c(Cl)c2)cc1 (centres undefined)
COC(=O)c1ccc(OCC(C)NCC(O)c2cccc(C(F)(F)F)c2)cc1 (centres undefined)
COc1ccc2nccc([C@@H](O)CN3CCC(NC(=O)/C=C/c4ccc5ccccc5n4)CC3)c2c1
COc1ccc2nccc([C@@H](O)CN3CCC(NCCNc4ccccn4)CC3)c2c1
CS(=O)(=O)c1ccc(CCNCc2ccc(-c3ccc(CN(C(=O)C4CC(=O)c5ccccc54)C4Cc5ccccc5C4)cc3)nc2)cc1 (centres undefined)
Cc1c(C)c2c(c(C)c1O)CC[C@@](C)(C(=O)N1CCC(CCN3CCC(c4c[nH]c5ccccc45)CC3)CC1)O2
Cc1noc(C)c1S(=O)(=O)N(C)Cc1ccc(-c2ccc(Cl)cc2)o1
CCC(C)(CC)C(=O)n1ncc2c3c(N)nc(N)nc3ccc21
Clc1ncccc1-c1nc(NCCC(c2ccccc2)c2ccccc2)no1
CCCCCCN1CCCN(Cc2ccc(C(=O)Nc3cccc(CC)c3)cc2)CC1
Cc1ccc(NC(=S)N2CCCN(CCCCCNC(=O)/C=C/c3ccc(Cl)c(Cl)c3)CC2)cc1Cl
CCOc1cc(C(=O)NCc2cc(Cl)cc(Cl)c2)ccc1-c1nc2ccc(Cl)cc2[nH]1
COc1cc(C(F)(F)F)cc2[nH]c(CNCCCNc3nc4ccccc4[nH]3)cc12
NC1=Nc2ccc(Cl)cc2C1(O)c1ccccc1 (centres undefined)
